# Assay results published in PubChem BioAssay (EPA / NIEHS).
# Results filed as inconclusive are left out. The source made the active and inactive calls. How the source made its calls: active means hit-call score of the fitted dose curve at least 0.9, where 1 is the maximum; inconclusive means response in the unintended direction; inactive means score below 0.9.
# Target: human Vascular Endothelial Growth Factor Receptor 2 (VEGFR2), KDR (gene 3791) (UniProt P35968)
# Test: NVS_ENZ_hVEGFR2: NovaScreen (NVS) Enzymatic Assay for human Vascular Endothelial Growth Factor Receptor 2 (VEGFR2) (AID 2283230)
# Procedure, shortened: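 Cell-free recombinant VEGFR2 kinase, fluorescent substrate with electrophoretic mobility-shift separation; read 1 h after dosing. Screened at 25 uM in duplicate, hits to concentration-response up to 50 uM; loss-of-signal versus DMSO.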
# Chain of human Vascular Endothelial Growth Factor Receptor 2 (VEGFR2), KDR (gene 3791) (P35968 whole entry, looked up): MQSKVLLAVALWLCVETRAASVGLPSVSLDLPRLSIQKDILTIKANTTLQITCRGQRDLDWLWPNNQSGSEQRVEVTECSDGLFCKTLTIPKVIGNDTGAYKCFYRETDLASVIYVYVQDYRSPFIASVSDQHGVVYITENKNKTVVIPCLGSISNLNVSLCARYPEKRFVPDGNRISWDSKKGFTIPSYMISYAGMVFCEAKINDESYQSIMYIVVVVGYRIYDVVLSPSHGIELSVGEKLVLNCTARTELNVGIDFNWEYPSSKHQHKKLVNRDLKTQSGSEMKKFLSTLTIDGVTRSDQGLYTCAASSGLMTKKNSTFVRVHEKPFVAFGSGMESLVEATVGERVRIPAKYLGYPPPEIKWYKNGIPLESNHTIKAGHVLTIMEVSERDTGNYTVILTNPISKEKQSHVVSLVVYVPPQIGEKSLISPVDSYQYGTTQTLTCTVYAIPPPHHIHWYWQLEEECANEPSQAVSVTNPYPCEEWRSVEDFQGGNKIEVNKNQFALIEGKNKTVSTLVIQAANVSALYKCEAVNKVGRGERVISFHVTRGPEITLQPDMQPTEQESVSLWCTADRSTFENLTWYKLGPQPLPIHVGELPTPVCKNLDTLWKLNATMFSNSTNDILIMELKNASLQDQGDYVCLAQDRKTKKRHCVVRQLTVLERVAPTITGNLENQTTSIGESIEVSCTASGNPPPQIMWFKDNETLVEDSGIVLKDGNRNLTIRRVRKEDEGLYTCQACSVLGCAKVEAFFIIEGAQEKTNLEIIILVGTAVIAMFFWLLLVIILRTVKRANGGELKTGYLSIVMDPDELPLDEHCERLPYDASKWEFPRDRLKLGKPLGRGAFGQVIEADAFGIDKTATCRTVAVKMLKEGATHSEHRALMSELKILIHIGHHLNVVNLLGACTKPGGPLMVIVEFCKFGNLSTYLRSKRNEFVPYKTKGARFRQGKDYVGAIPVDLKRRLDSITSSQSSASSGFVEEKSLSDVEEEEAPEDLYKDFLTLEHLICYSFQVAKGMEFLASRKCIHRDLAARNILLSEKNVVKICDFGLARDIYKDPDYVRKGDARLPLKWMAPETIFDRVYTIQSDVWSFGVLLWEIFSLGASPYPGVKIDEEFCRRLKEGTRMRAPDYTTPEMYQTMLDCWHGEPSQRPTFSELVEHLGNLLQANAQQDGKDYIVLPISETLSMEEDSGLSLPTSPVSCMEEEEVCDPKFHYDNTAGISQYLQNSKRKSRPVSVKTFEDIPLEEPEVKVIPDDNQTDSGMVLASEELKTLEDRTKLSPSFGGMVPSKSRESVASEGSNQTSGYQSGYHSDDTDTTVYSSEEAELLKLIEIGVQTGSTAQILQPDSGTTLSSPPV
row,Compound,outcome
1,CCCCCCOCCO,inactive
2,O=c1[nH]cc(F)c(=O)[nH]1,inactive
3,CC(C)(C)c1cc(O)c(C(C)(C)C)cc1O,inactive
4,CN[C@H]1CC[C@@H](c2ccc(Cl)c(Cl)c2)c2ccc(S(N)(=O)=O)cc21,inactive
5,CCCCCCCCCCCCCO,inactive

# Target: sheep Cyclooxygenase-2 (Cox2), PTGS2 (gene 443460) (UniProt P79208)
# Sequence (P79208 whole entry, looked up): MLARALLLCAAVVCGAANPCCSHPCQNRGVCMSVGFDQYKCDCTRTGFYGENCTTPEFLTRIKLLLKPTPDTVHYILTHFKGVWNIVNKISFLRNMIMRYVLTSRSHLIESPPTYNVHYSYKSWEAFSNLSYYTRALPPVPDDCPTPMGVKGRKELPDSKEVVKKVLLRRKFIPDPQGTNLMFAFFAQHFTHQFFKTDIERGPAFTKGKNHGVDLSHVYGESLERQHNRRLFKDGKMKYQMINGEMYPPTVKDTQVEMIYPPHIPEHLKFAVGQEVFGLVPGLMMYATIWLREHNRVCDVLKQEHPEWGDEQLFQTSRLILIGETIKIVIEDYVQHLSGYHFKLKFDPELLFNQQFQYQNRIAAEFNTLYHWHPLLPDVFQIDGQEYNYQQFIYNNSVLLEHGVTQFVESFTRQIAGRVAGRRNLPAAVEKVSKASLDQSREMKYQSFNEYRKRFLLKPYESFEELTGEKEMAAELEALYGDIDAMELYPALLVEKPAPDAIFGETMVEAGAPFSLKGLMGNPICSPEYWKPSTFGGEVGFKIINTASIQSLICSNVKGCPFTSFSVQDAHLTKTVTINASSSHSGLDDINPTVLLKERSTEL
# Test: NVS_ENZ_oCOX2: NovaScreen (NVS) Enzymatic Assay for sheep Cyclooxygenase-2 (Cox2) (AID 2283231)
# Procedure, shortened: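 Ovine placental enzyme, cell-free; chemical added, 0.66 h, absorbance (colorimetric). Screen 25 uM in duplicate; ≥threshold hits titrated, top 50 uM. Inhibition = signal loss vs DMSO.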
Compound,AC50,outcome
CC(=O)OC/C=C(\C)CCC=C(C)C,9.67 µM (active),–
CCCCN(CCCC)CCCC,–,inactive
C=CCc1ccc(O)c(OC)c1,15.7 µM (active),–
Cc1ccc(C)c(O)c1C,3.04 µM (active),–
CCOC(=O)C(C)(C)Oc1ccc(Cl)cc1,8.26 µM (active),–
CC(=O)Oc1ccccc1C(=O)O,–,inactive

# Target: rat Constitutive Nitric Oxide Synthase (CNOS), Nos1 (gene 24598) (UniProt P29476)
# Sequence (P29476 whole entry, looked up): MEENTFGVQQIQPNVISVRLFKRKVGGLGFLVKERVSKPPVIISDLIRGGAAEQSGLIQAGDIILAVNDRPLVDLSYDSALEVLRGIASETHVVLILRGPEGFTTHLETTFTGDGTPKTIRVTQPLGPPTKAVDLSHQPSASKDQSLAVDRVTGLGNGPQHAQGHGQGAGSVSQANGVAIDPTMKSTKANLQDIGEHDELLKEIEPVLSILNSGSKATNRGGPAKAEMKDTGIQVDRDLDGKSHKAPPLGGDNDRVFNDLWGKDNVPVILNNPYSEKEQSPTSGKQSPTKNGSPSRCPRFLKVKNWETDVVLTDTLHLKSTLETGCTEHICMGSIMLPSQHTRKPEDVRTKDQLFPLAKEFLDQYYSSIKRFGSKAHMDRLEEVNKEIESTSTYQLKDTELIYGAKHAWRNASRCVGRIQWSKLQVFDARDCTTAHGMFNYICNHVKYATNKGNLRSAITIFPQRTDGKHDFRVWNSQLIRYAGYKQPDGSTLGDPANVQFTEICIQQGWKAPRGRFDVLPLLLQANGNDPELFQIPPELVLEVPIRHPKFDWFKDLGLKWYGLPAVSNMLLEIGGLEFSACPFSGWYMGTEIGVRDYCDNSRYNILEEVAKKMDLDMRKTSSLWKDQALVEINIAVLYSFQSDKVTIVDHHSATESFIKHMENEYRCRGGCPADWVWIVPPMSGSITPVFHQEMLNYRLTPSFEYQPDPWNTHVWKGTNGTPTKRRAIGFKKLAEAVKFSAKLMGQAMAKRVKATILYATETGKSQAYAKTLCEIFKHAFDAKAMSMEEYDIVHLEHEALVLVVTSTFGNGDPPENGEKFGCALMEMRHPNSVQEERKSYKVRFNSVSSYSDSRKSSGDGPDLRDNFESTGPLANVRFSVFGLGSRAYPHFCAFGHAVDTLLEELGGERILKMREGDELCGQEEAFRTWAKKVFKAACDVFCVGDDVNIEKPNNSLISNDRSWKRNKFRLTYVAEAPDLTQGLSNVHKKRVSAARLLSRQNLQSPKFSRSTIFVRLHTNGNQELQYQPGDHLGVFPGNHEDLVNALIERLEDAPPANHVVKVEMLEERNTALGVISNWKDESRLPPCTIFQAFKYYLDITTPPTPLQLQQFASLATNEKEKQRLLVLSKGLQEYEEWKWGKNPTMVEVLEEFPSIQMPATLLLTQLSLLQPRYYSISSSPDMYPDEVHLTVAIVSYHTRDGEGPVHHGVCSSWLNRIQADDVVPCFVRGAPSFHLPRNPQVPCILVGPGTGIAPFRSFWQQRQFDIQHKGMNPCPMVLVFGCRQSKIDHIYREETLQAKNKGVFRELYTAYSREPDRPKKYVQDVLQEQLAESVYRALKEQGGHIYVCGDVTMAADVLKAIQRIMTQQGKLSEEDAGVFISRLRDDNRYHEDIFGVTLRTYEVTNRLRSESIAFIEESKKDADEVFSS
# Test: NVS_ENZ_rCNOS: NovaScreen (NVS) Enzymatic Assay for rat Constitutive Nitric Oxide Synthase (CNOS) (AID 2283236)
# Procedure, shortened: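 Single 25 uM duplicate screen, then concentration series to 50 uM for chemicals meeting threshold. Rat brain membrane-derived CNOS activity detected radiometrically by filtration and scintillation counting, 1 h after compound addition; DMSO as baseline.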
Compound,outcome,AC50
CCCCC(CC)COC(=O)CC(C(=O)OCC(CC)CCCC)S(=O)(=O)O (stereo not given),inactive,–
Cc1cc(=O)[nH]c(=S)[nH]1,–,6.64 µM (active)
Nc1ccc2c(c1)C(=O)c1ccccc1C2=O,inactive,–
COc1cc(C=O)ccc1O,inactive,–
COc1cc(S(=O)(=O)O)c(C)cc1N=Nc1c(O)ccc2cc(S(=O)(=O)O)ccc12,inactive,–
COc1ccc(C)cc1N,–,7.8 µM (active)

# Target: sheep Cyclooxygenase-1 (Cox1), PTGS1 (gene 443551) (UniProt P05979)
# Sequence (P05979 whole entry, looked up): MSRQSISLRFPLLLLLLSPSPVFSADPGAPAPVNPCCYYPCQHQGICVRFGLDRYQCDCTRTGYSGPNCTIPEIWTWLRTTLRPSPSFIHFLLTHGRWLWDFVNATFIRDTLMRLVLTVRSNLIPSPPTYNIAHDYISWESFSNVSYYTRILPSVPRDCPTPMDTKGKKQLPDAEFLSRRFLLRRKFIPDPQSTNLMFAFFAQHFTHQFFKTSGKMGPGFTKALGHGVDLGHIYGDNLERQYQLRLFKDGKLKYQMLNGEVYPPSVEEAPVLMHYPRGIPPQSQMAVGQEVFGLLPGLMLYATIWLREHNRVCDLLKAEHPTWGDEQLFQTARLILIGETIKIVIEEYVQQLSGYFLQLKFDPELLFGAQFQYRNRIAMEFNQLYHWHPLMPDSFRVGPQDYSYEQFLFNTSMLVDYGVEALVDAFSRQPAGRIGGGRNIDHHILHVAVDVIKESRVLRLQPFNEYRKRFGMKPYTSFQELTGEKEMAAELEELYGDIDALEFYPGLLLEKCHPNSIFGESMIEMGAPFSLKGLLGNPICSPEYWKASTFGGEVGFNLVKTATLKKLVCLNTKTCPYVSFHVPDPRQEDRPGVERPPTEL
# Test: NVS_ENZ_oCOX1: NovaScreen (NVS) Enzymatic Assay for sheep Cyclooxygenase-1 (Cox1) (AID 2283239);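 further: actives reduce cyclooxygenase activity so potencies are for inhibitors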
# Procedure, shortened: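 Cell-free colorimetric assay of enzyme activity in a native extract of ovine seminal vesicles. Absorbance was read 0.66 hour after compound addition. Loss of signal relative to the DMSO negative control was scored, with actives from the 25 uM duplicate primary screen retested in concentration series.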
Compound,AC50,outcome
CCCCC(CC)COC(=O)CC(C(=O)OCC(CC)CCCC)S(=O)(=O)O (stereo not given),6.53 µM (active),–
CC(=O)OC/C=C(\C)CCC=C(C)C,8.78 µM (active),–
Nc1nc(N)c2nc(CNc3ccc(C(=O)N[C@@H](CCC(=O)O)C(=O)O)cc3)cnc2n1,1.66 µM (active),–
O=[N+]([O-])C(CO)(CO)CO,–,inactive
CC=Cc1ccc(O)c(OC)c1,–,inactive
COc1ccc(C)cc1N,10.7 µM (active),–
CCOC(=O)C(C)(C)Oc1ccc(Cl)cc1,–,inactive
Cc1ccc(Cl)cc1,–,inactive
CC(=O)Oc1ccccc1C(=O)O,–,inactive
CCCCCCC(=O)OCC,–,inactive

# Target: Adenosine receptor A1 (Bos taurus) (UniProt P28190)
# Sequence (P28190 whole entry, looked up): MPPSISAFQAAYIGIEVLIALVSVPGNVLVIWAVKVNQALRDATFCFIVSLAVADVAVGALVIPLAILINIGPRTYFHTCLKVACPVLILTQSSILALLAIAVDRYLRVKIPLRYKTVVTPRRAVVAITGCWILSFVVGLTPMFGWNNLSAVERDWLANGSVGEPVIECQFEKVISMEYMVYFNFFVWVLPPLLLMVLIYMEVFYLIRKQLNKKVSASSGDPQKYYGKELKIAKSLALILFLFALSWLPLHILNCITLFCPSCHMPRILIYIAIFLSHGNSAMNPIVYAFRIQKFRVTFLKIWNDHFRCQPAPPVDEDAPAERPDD
# Test: NVS_GPCR_bAdoR_NonSelective: NovaScreen (NVS) G Protein-Coupled Receptor Assay for bovine Adenosine Receptor (AdoR), Non-selective Binding (AID 2283244)
# Procedure, shortened: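 Cell-free binding with membranes from bovine striatum: radioligand displaced by test chemical, read after 1 h by filtration and scintillation. Single-point 25 uM duplicate primary, 50 uM top concentration in follow-up curves, DMSO baseline.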
Compound,AC50,outcome
Oc1ccc2ccccc2c1N=Nc1ccccc1,25 µM (active),–
Cc1ccc(N(C)C)cc1,–,inactive
Nc1ccc2c(c1)C(=O)c1ccccc1C2=O,25 µM (active),–
COc1cc(S(=O)(=O)O)c(C)cc1N=Nc1c(O)ccc2cc(S(=O)(=O)O)ccc12,–,inactive
O=c1c(O)c(-c2ccc(O)c(O)c2)oc2cc(O)cc(O)c12,0.89 µM (active),–

# System: not listed separately
# Test: NVS_GPCR_bNPY_NonSelective: NovaScreen (NVS) G Protein-Coupled Receptor Assay for bovine Neuropeptide Y (NPY) Receptor, Non-selective Binding (AID 2283245)
# Protocol: NVS_GPCR_bNPY_NonSelective is a biochemical, single-readout assay that uses extracted gene-proteins from Bovine hippocampal membranes in a tissue-based cell-free assay. Measurements were taken 1 hour after chemical dosing in a 96-well plate.NVS_GPCR_bNPY_NonSelective is one of one assay component(s) measured or calculated from the NVS_GPCR_bNPY_NonSelective assay. It is designed to make measurements of radioligand binding, a form of binding reporter, as detected with scintillation counting signals by Filter-based radiodetection technology.Data from the assay component NVS_GPCR_bNPY_NonSelective was analyzed into 1 assay endpoint. This assay endpoint, NVS_GPCR_bNPY_NonSelective, was analyzed in the positive analysis fitting direction relative to DMSO as the negative control and baseline of activity. Using a type of binding reporter, loss-of-signal activity can be used to understand changes in the binding as they relate to the gene NPY. Furthermore, this assay endpoint can be referred to as a primary readout, because the performed assay has only produced 1 assay endpoint. To generalize the intended target to other relatable targets, this assay endpoint is annotated to the gpcr intended target family, where the subfamily is rhodopsin-like receptor.
# Binding assays used specific radioligands (tritiated, iodinated) with non-radioactive competitive displacement ligands in agonist or antagonist protocols (as indicated) and various reference compounds and inhibitors to titrate specific binding to receptors and transporters. Most enzyme assays (CYPs, kinases, phosphatases, proteases, HDACs) used recombinant protein and specific substrates (fluorescence mostly, some colorimetric and radioactive) and inhibitors, followed by a biochemical separation of substrate and product. All assays for the biochemical HTS were initially run in duplicate at a single concentration (10 uM for CYP450 assays and 25 uM for all others). […]
row,Compound,outcome
1,COc1ccc(S(=O)(=O)N2C(=O)[C@@](c3ccccc3OC)(N3C[C@H](O)C[C@H]3C(=O)N(C)C)c3cc(Cl)ccc32)c(OC)c1,inactive
2,CCCCCCOCCO,inactive
3,CCCCCCCCCCCC(=O)OC,inactive
